Active and inactive are the calls of the source.
Experiments:
[1] = small molecules captured by biotinylated probe aFSTL3 – biochemical, small-molecule microarray, fluorescence 635/667, stem cell growth factor project, primary screen (AID 1064); conditions: higher = more signal;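 also: measures binding of the biotinylated anti-FSTL3 antibody to printed compounds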
[2] = binders from COS7 lysate, DM2A8 probe, primary screen, torsin A project, cell lysate, small-molecule microarray, fluorescence 635/667 (AID 1065); conditions: higher = more signal, COS7 lysate expressing mutant human TOR1A
[3] = small molecules captured by biotinylated probe aFGF2 – biochemical, small-molecule microarray, fluorescence 635/667, stem cell growth factor project, primary screen (AID 1067); conditions: higher = more signal;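 also: measures binding of biotinylated aFGF2 protein to printed compounds on slides; z-score merges feature fluorescence and signal-to-noise across triplicate slides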
[4] = small molecules captured by biotinylated probe aFGF10 – biochemical, small-molecule microarray, fluorescence 635/667, stem cell growth factor project, primary screen (AID 1071); conditions: higher = more signal;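 also: score merges 667 nm spot intensity and signal to noise from triplicate slides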
[5] = target: Neurogenic locus notch homolog protein 2 (Homo sapiens) (UniProt Q04721); experiment: small molecules binding Notch2 protein – biochemical, small-molecule microarray, 635 nm fluorescence, stem cell growth factors, primary screen (AID 1073); conditions: higher = more signal
[6] = target: Pro-neuregulin-1, membrane-bound isoform (Homo sapiens) (UniProt Q02297); experiment: small molecules binding neuregulin-1 protein – biochemical, small-molecule microarray, fluorescence 635/667, psychiatric disease protein project, primary screen (AID 1075); conditions: NRG1 binding, 635 nm fluorescence, higher = more signal;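 also: score combines 667 nm spot fluorescence with signal to noise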
[7] = system: Neuregulin-1 EGF-like domain; experiment: small molecules binding NRG1 EGF domain – biochemical, small-molecule microarray, 635 nm fluorescence, primary screen (AID 1081); conditions: higher = more signal;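 also: binding of the protein to compounds printed on small-molecule microarray slides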
[8] = FRG1 expression reporter modulators in myotubes – cell-based, C2C12 myotubes, firefly/Renilla luciferase, luminescence, FRG1 inhibition for FSHD, primary screen (AID 1084); conditions: FRG1 promoter luciferase, higher = more signal, called active from +8 up or from −8 down
[9] = small molecules captured by biotinylated probe aFST – biochemical, small-molecule microarray, fluorescence 635/667, stem cell growth factor project, primary screen (AID 1086); conditions: higher = more signal;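 also: score merges 667 nm fluorescence with signal-to-noise of each printed compound spot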
[10] = binders of probe aHhip on microarray, primary screen, stem cell growth factor project, biochemical, small-molecule microarray, fluorescence 635/667 (AID 1087); conditions: higher = more signal;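 also: score merges spot fluorescence at 667nm with spot signal to noise ratio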
[11] = system: PRMT1 (protein arginine N-methyltransferase 1); experiment: small molecules binding arginine methyltransferase PRMT1 – biochemical, small-molecule microarray, 635 nm fluorescence, primary screen (AID 1088); conditions: higher = more signal;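 also: binding of Prmt1 protein to compounds spotted on small-molecule microarray slides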
[12] = growth effects on S. cerevisiae YJM789 – YJM789 clinical isolate, OD600, 24 h, basal, primary screen (AID 1089); conditions: higher = more signal, called active from +8 up or from −8 down;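 also: growth of clinical yeast isolate S. cerevisiae YJM 789 seeded 1000 cells per well; test concentration not given here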
[13] = S. pombe growth modifiers, basal conditions – strain 972, OD600, 24 h, no modulator, primary screen (AID 1090);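 also: basal condition with compound alone and no growth modifier present; test concentration not given here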; conditions: S. pombe 972 growth, higher = more signal, called active from +8 up or from −8 down
[14] = budding yeast growth modifiers under rapamycin – strain BY4716, OD600, 96 h, primary screen (AID 1091); also: test concentration not given here; conditions: S. cerevisiae BY4716 + rapamycin, higher = more signal, called active from +8 up or from −8 down
[15] = target: Torsin-1A-interacting protein 2 (Homo sapiens) (UniProt Q8NFQ8); experiment: small molecules binding lysate-expressed LULL1 – cell lysate, human LULL1 lysate, 635/667 nm fluorescence, primary screen (AID 1092); conditions: small-molecule microarray, hLULL1 lysate binding, 635 nm fluorescence; higher = more signal;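 also: probe is lysate of COS7 cells overexpressing human LULL1; score merges per-feature 667 nm fluorescence with signal-to-noise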
[16] = optical density change of DRC41 E. coli – strain DRC41, OD650, 24 h, E. coli filamentation project, primary screen (AID 1093);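 also: MC1000 strain lacking acrAB efflux and sulA so SOS filamentation is blocked; test concentration not given here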; conditions: E. coli DRC41 growth, higher = more signal, called active from +8 up or from −8 down
[17] = probe aLefty2 binding to arrayed compounds – biochemical, biotinylated probe, 635/667 nm fluorescence, primary screen (AID 1094); conditions: small-molecule microarray, higher = more signal;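 also: score merges spot fluorescence near 667 nm with spot signal-to-noise ratio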
[18] = system: Noggin (protein binding on small-molecule microarray); experiment: small molecules binding Noggin protein – biochemical, 635/667 nm fluorescence, primary screen (AID 1095); conditions: 635 nm fluorescence, higher = more signal;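 also: score merges 667 nm feature fluorescence with signal to noise over triplicate slides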
[19] = target: Neurogenic locus notch homolog protein 3 (Homo sapiens) (UniProt Q9UM47); experiment: small molecules binding NOTCH3 protein – biochemical, 635/667 nm fluorescence, primary screen (AID 1096); conditions: small-molecule microarray, 635 nm fluorescence, higher = more signal
[20] = probe aEGFR binding to arrayed compounds – biochemical, biotinylated probe, 635/667 nm fluorescence, primary screen (AID 1097); conditions: small-molecule microarray, higher = more signal;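 also: probe is a biotinylated anti-EGFR antibody binding compounds printed on slides; score combines fluorescence near 667 nm and signal to noise of each spot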

Torsin-1A-interacting protein 2 (Homo sapiens), sequence (Q8NFQ8 whole entry, looked up): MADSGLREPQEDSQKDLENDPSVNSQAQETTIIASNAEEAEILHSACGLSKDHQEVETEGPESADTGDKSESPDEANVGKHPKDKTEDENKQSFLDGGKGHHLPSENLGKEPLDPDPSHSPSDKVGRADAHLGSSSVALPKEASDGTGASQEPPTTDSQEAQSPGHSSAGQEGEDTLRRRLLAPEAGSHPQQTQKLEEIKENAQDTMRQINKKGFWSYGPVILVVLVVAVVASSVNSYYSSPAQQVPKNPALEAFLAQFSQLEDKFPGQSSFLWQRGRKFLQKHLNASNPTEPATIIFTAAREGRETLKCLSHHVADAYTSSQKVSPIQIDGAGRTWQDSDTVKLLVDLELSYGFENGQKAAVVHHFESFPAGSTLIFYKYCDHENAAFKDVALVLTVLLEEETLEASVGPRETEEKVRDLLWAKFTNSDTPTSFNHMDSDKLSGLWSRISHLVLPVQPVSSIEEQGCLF
Neurogenic locus notch homolog protein 2 (Homo sapiens), sequence (Q04721 whole entry, looked up, canonical isoform): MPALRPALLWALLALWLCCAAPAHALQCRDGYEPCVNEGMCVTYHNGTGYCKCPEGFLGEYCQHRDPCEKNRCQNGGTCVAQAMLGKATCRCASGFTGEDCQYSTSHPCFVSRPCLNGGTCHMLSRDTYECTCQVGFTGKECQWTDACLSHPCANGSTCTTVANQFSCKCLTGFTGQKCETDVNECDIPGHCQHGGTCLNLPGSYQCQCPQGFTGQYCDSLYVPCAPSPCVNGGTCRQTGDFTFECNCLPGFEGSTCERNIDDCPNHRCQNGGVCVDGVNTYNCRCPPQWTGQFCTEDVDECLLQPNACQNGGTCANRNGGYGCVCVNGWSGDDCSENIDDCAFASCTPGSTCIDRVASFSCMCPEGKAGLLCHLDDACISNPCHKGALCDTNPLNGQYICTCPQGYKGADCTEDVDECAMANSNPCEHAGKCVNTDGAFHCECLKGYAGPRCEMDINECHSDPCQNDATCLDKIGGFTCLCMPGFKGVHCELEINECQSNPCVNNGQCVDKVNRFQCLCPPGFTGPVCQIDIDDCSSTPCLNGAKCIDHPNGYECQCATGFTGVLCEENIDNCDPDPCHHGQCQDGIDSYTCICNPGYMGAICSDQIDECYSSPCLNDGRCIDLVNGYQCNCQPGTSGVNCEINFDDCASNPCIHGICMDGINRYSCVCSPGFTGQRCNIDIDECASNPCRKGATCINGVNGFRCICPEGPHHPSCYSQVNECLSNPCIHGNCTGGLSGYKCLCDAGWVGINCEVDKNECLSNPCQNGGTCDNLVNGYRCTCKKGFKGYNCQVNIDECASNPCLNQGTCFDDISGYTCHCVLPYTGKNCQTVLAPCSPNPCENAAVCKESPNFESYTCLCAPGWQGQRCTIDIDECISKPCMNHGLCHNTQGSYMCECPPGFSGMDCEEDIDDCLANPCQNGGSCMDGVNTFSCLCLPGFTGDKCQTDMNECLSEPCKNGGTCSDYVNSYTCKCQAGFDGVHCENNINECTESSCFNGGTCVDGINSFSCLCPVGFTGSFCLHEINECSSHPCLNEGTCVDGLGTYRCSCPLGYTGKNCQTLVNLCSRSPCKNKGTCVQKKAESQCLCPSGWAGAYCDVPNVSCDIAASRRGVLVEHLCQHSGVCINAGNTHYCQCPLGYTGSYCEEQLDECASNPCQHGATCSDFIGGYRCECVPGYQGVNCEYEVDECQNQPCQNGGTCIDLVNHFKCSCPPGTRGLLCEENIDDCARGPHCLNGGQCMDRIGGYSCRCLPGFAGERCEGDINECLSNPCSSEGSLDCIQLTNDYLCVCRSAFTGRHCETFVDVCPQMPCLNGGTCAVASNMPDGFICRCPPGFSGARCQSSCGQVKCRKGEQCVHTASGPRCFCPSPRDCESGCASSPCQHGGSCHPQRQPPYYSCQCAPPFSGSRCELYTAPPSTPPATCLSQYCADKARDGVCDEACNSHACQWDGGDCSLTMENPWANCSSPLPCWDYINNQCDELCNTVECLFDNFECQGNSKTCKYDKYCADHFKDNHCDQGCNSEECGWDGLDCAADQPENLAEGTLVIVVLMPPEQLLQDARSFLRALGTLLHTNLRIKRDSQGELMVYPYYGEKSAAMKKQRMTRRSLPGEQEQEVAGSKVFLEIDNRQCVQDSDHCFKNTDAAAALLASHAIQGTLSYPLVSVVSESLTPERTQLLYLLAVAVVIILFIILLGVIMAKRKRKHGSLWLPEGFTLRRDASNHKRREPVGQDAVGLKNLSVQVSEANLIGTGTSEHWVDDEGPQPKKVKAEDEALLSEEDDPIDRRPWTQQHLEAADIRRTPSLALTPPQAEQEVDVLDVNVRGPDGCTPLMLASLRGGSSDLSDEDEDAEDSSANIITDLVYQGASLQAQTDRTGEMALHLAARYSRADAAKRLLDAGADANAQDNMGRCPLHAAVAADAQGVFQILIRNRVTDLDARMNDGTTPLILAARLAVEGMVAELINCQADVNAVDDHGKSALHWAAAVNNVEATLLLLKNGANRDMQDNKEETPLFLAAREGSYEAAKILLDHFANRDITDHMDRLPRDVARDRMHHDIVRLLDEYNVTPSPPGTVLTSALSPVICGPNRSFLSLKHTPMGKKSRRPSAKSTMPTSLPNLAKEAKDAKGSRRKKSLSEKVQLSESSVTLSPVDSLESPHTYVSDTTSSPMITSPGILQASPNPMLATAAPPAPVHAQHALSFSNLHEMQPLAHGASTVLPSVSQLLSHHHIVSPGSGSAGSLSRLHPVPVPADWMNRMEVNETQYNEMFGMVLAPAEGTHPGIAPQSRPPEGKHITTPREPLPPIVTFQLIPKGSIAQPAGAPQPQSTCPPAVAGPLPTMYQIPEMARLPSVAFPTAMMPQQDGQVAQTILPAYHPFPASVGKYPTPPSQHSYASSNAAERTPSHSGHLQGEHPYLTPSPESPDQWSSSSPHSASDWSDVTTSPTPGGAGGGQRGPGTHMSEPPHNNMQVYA
Pro-neuregulin-1, membrane-bound isoform (Homo sapiens), sequence (Q02297 whole entry, looked up, the tested form may be a part, canonical isoform): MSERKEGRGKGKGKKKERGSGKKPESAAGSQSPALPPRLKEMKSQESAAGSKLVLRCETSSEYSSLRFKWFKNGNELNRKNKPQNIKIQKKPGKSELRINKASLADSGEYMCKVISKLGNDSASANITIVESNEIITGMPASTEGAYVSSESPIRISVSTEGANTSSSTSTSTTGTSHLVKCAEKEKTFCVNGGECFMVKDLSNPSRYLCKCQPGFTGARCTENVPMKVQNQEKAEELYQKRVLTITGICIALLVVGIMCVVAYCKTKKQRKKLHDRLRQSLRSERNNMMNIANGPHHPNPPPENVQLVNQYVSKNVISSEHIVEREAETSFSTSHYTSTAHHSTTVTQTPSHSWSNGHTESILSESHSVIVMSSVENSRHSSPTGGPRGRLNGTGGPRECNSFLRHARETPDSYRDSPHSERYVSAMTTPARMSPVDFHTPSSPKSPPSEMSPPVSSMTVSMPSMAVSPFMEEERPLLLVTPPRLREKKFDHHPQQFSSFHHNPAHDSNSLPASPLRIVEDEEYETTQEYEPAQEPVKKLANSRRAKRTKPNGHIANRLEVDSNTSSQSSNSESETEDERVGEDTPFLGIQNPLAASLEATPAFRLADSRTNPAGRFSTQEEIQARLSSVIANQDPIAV

## C=C(C(=O)CC[C@H](OC(C)=O)c1ccc(CO)o1)C(C)C
[1]
  composite z-score: -0.466
[2]
  composite z-score: 0.615
[3]
  composite z-score: -0.189
[4]
  composite z-score: 0.122
[5]
  composite z-score: -1.28
[6]
  composite z-score: -0.116
[7]
  composite z-score: 0.388
[8]
  z-score: -0.629 (inactive)
[9]
  composite z-score: -0.393
[10]
  composite z-score: 0.0596
[11]
  composite z-score: 0.966
[12]
  z-score: 1.01 (inactive)
[13]
  z-score: -0.344 (inactive)
[14]
  z-score: -0.454 (inactive)
[15]
  composite z-score: 0.468
[16]
  z-score: 1.44 (inactive)
[17]
  composite z-score: -0.127
[18]
  composite z-score: 0.512
[19]
  composite z-score: -0.654
[20]
  composite z-score: -0.181

## COc1ccc([Si](C)(C)[C@H]2[C@H](CC(=O)N(CCO)Cc3ccccc3)O[C@@]3(C(=O)N(Cc4ccc(N5CCC5=O)cc4)c4ccccc43)[C@@H]2C)cc1
[1]
  composite z-score: 0.278
[2]
  composite z-score: 0.323
[3]
  composite z-score: -0.128
[4]
  composite z-score: -1.07
[5]
  composite z-score: -0.741
[6]
  composite z-score: 1.02
[7]
  composite z-score: 0.469
[8]
  z-score: -2.75 (inactive)
[9]
  composite z-score: -0.336
[10]
  composite z-score: -0.226
[11]
  composite z-score: 0.499
[12]
  z-score: 0.478 (inactive)
[13]
  z-score: 0.617 (inactive)
[14]
  z-score: 1.96 (inactive)
[15]
  composite z-score: 0.953
[16]
  z-score: 1.48 (inactive)
[17]
  composite z-score: -0.166
[18]
  composite z-score: -0.156
[19]
  composite z-score: -0.813
[20]
  composite z-score: -0.302

## CCCCCN1CC=CC23O[C@@H]4/C=C\CCC(C)OC(=O)C4[C@H]2C(=O)N(CCO)[C@@H]3C1=O (stereo not given in full)
[1]
  composite z-score: 0.767
[2]
  composite z-score: 2.14
[3]
  composite z-score: -0.216
[4]
  composite z-score: -0.807
[5]
  composite z-score: -0.762
[6]
  composite z-score: 0.77
[7]
  composite z-score: 1.13
[8]
  z-score: 0.569 (inactive)
[9]
  composite z-score: -0.639
[10]
  composite z-score: -0.16
[11]
  composite z-score: -0.754
[12]
  z-score: -0.139 (inactive)
[13]
  z-score: -1.24 (inactive)
[14]
  z-score: -0.0531 (inactive)
[15]
  composite z-score: 1.45
[16]
  z-score: 2.35 (inactive)
[17]
  composite z-score: -0.139
[18]
  composite z-score: -1.36
[19]
  composite z-score: -0.728
[20]
  composite z-score: -0.317

## O=C(NC1CC1)[C@@H]1c2ccccc2C(=O)N(Cc2ccccc2C(F)(F)F)[C@H]1c1ccc(CO)cc1
[1]
  composite z-score: -0.432
[2]
  composite z-score: 0.436
[3]
  composite z-score: -0.116
[4]
  composite z-score: 0.39
[5]
  composite z-score: 0.693
[6]
  composite z-score: 0.988
[7]
  composite z-score: 1.26
[8]
  z-score: -1.64 (inactive)
[9]
  composite z-score: 0.336
[10]
  composite z-score: -0.226
[11]
  composite z-score: 1.57
[12]
  z-score: -0.541 (inactive)
[13]
  z-score: -1.77 (inactive)
[14]
  z-score: -0.731 (inactive)
[15]
  composite z-score: 2.27
[16]
  z-score: 1 (inactive)
[17]
  composite z-score: -0.15
[18]
  composite z-score: 0.458
[19]
  composite z-score: 1.13
[20]
  composite z-score: -0.039

## C=C(COC)/C(=C/C[C@H](OC(C)=O)c1cccc(OCCO)c1)c1cc(C(=O)OC)ccc1OC
[1]
  composite z-score: -0.269
[2]
  composite z-score: 0.952
[3]
  composite z-score: -0.0986
[4]
  composite z-score: 0.318
[5]
  composite z-score: -0.38
[6]
  composite z-score: 0.0557
[7]
  composite z-score: 0.691
[8]
  z-score: -3.63 (inactive)
[9]
  composite z-score: 0.276
[10]
  composite z-score: -0.0296
[11]
  composite z-score: 0.905
[12]
  z-score: -25.1 (active)
[13]
  z-score: -20.5 (active)
[14]
  z-score: -4.33 (inactive)
[15]
  composite z-score: 0.574
[16]
  z-score: 1.57 (inactive)
[17]
  composite z-score: 0.0056
[18]
  composite z-score: 1.29
[19]
  composite z-score: 0.694
[20]
  composite z-score: -0.151

## CN(C)CCCC[C@@H]1NC(=O)[C@@H]2C[C@H](C(=O)NCCCCCNC(=O)CS)[C@H](c3cccc(OCCO)c3)N2C1=O
[1]
  composite z-score: 0.32
[2]
  composite z-score: 0.532
[3]
  composite z-score: -0.101
[4]
  composite z-score: 0.141
[5]
  composite z-score: 0.393
[6]
  composite z-score: 0.267
[7]
  composite z-score: 1.2
[8]
  z-score: 0.37 (inactive)
[9]
  composite z-score: 0.19
[10]
  composite z-score: 0.259
[11]
  composite z-score: 1.07
[12]
  z-score: -2.64 (inactive)
[13]
  z-score: -1.81 (inactive)
[14]
  z-score: -2.15 (inactive)
[15]
  composite z-score: 0.127
[16]
  z-score: 2.1 (inactive)
[17]
  composite z-score: 0.0494
[18]
  composite z-score: 1.62
[19]
  composite z-score: 0.162
[20]
  composite z-score: 0.186

## C=CCN1C(=O)[C@]2(O[C@H](CCn3cc([C@H](O)c4ccccc4)nn3)[C@@H]([Si](C)(C)c3ccc(OC)cc3)[C@@H]2C)c2cc(N3CCOC3=O)ccc21
[1]
  composite z-score: 0.264
[2]
  composite z-score: 0.443
[3]
  composite z-score: -0.154
[4]
  composite z-score: -0.213
[5]
  composite z-score: -0.74
[6]
  composite z-score: 0.579
[7]
  composite z-score: 1.16
[8]
  z-score: -2.7 (inactive)
[9]
  composite z-score: -0.297
[10]
  composite z-score: -0.0128
[11]
  composite z-score: 1.37
[12]
  z-score: 0.326 (inactive)
[13]
  z-score: 0.155 (inactive)
[14]
  z-score: 4.47 (inactive)
[15]
  composite z-score: 1.41
[16]
  z-score: 1.75 (inactive)
[17]
  composite z-score: -0.23
[18]
  composite z-score: -0.394
[19]
  composite z-score: -0.583
[20]
  composite z-score: -0.232

## COC(=O)C(CC#Cc1ccc2c(c1)[C@]1(C(=O)N2)[C@H](c2ccccc2OCCO)N2[C@H](c3ccccc3)[C@H](c3ccccc3)OC(=O)[C@H]2[C@@H]1C(=O)N1CCCCCCC1)C(=O)OC
[1]
  composite z-score: 4
[2]
  composite z-score: 2.62
[3]
  composite z-score: 0.984
[4]
  composite z-score: 1.28
[5]
  composite z-score: 1.54
[6]
  composite z-score: 2.17
[7]
  composite z-score: 0.982
[8]
  z-score: 0.62 (inactive)
[9]
  composite z-score: 3.71
[10]
  composite z-score: 2.52
[11]
  composite z-score: 1.53
[12]
  z-score: 0.349 (inactive)
[13]
  z-score: 0.958 (inactive)
[14]
  z-score: 1.06 (inactive)
[15]
  composite z-score: 4.89
[16]
  z-score: 1.83 (inactive)
[17]
  composite z-score: 1.93
[18]
  composite z-score: 2.02
[19]
  composite z-score: 1.09
[20]
  composite z-score: 1.44

## C=C[C@H](OC)[C@@H](OC(=O)Nc1ccc(OC)cc1)c1ccc(OC)c(O)c1
[1]
  composite z-score: 1.46
[2]
  composite z-score: -0.68
[3]
  composite z-score: -0.209
[4]
  composite z-score: -1.29
[5]
  composite z-score: -2.83
[6]
  composite z-score: 0.272
[7]
  composite z-score: 0.843
[8]
  z-score: 1.51 (inactive)
[9]
  composite z-score: -1.11
[10]
  composite z-score: -0.487
[11]
  composite z-score: -1.07
[12]
  z-score: 0.698 (inactive)
[13]
  z-score: -0.133 (inactive)
[14]
  z-score: 0.551 (inactive)
[15]
  composite z-score: -0.0649
[16]
  z-score: 2.09 (inactive)
[17]
  composite z-score: -0.21
[18]
  composite z-score: -1.8
[19]
  composite z-score: -0.805
[20]
  composite z-score: -0.373

Source: PubChem BioAssay
